The record followed here is PubChem BioAssay (Tox21).

Each structure is given as a SMILES string. Where “and” joins values, the source holds several entries; their conditions need not be identical. Identical values can stand only once. Results filed as inconclusive are left out. A structure can be active in one record and inactive in another. Calls of active or inactive are those of the source. Unless noted, calls follow the shape of the dose curve; as a rule, active = well fitted curve in the direction sought with a large enough effect in the repeat runs; inconclusive = weak or mixed curves; inactive = no such curve, though single readings can be large; an effect the other way counts as inactive or inconclusive.

The nature of assay [1]: qHTS assay for small molecule agonists of the p53 signaling pathway (AID 651631; calls by dose curve; also: nearly all actives have a fitted effect of over 15% in size). Summed up:
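Fluorescence intensity from cleaved LiveBLAzer B/G substrate (2 h, room temperature) served as the signal. Beforehand, HCT-116 reporter cells bearing p53 response elements were treated 16 h at 37 °C with DMSO-dissolved compounds.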

A short description of assay [2]: qHTS assay for small molecules that induce genotoxicity in human embryonic kidney cells expressing luciferase-tagged ATAD5 (AID 651632). Also: nearly all actives have a fitted effect of over 15% in size. A digest of the protocol: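 DMSO vehicle served as the control. HEK293T reporter cells, 16 hr at 37C, then 30 min Amplite at room temperature; ATAD5 induction is measured as luciferase activity.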
Assay [3] in a line: qHTS assay for small molecule agonists of the p53 signaling pathway - cell viability (AID 651633; calls by dose curve;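 also: p53RE-bla HCT reporter cells with a stable beta-lactamase p53 reporter; series mostly up to about 83 µM; nearly all actives have a fitted effect of over 30% in size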). A digest of the protocol:
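Viability counter-read: CellTiter-Glo luminescence (30 min, room temperature) in the same p53RE-bla plates. These plates had been exposed to compounds for 16 h at 37 C.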

The nature of assay [4]: qHTS assay for small molecules that induce genotoxicity in human embryonic kidney cells expressing luciferase-tagged ATAD5 - cell viability (AID 651634; calls by dose curve; also: nearly all actives have a fitted effect of over 25% in size). A digest of the protocol:
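Here HEK293T cells with the ATAD5 luciferase reporter are incubated with test compounds for 15.5 hr, and cytotoxicity is then gauged by measuring protease activity in live cells using fluorescence.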

Assay [5] in a line: qHTS assay for small molecule disruptors of the mitochondrial membrane potential - cell viability (AID 720634; calls by dose curve;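 also: human HepG2 liver cancer cells; series mostly up to about 83 µM; nearly all actives have a fitted effect of over 20% in size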). A digest of the protocol:
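Viability of HepG2 cells is scored from ATP content by luminescence; cells are exposed to compound for 1 hr at 37 C and 5% CO2, then dosed with m-MPI dye before the CellTiter-Glo reagent.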

A short description of assay [6]: qHTS assay for small molecule disruptors of the mitochondrial membrane potential (AID 720635). Also: potency is read from the fitted curve at half-maximal effect. A digest of the protocol: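 Mitochondrial membrane potential tracked with Mito-MPS dye, red aggregates (ex 540/em 590 nm) against green monomers (ex 490/em 535 nm). Compound treatment 1 hr at 37C, dye 30 min in HepG2.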
A short description of assay [7]: qHTS assay to test for compound auto fluorescence at 590 nm (red) in HepG2 cells (AID 720674). Summed up:
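We screened compounds on adherent HepG2 cells, incubating them for an hour at 37 C in 5% CO2 before reading emission at 590 nm under 540 nm excitation; values reflect equivalence to Rose Bengal sodium fluorescence.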

Assay [8] is described as follows: qHTS assay to test for compound auto fluorescence at 535 nm (green) in HepG2 cells (AID 720675).
A short description of assay [9]: qHTS assay to test for compound auto fluorescence at 460 nm (blue) in HEK293 cells (AID 720678). A digest of the protocol: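 HEK293 cells (2,000/well, medium with 10% dialyzed FBS) attached 4-5 hr, then exposed to compound overnight at 37C, 5% CO2. Blue fluorescence read at 405/460 nm, with triamterene as reference fluorophore.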
Assay [10] is described as follows: qHTS assay to test for compound auto fluorescence at 590 nm (red) in HEK293 cells (AID 720679). Summed up: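 HEK293 cells (2,000/well, 10% dialyzed FBS) attached 4-5 hr, then dosed with compound or DMSO and incubated overnight at 37C, 5% CO2. Red fluorescence read at 540/590 nm, Rose Bengal sodium as reference fluorophore.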
The nature of assay [11]: qHTS assay to test for compound auto fluorescence at 535 nm (green) in HEK293 cells (AID 720680).
Assay [12] can be described thus: qHTS assay to test for compound auto fluorescence at 460 nm (blue) in HEK293 cell free culture (AID 720681). Summed up: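 Blue fluorescence (Ex 405/Em 460 nm, triamterene-equivalent) was read immediately after pin transfer of compound or DMSO into medium (DMEM, 10% FBS) without cells.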
A short description of assay [13]: qHTS assay to test for compound auto fluorescence at 535 nm (green) in HEK293 cell free culture (AID 720682). A digest of the protocol: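 Intrinsic compound fluorescence is measured in culture medium containing 10% FBS, with excitation at 485 nm and detection at 535 nm, referenced to fluorescein.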
The nature of assay [14]: qHTS assay to test for compound auto fluorescence at 590 nm (red) in HEK293 cell free culture (AID 720683). A digest of the protocol:
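Red-channel autofluorescence of compounds in culture medium (DMEM, 10% FBS), no cells, measured at 540/590 nm. Rose Bengal sodium is the reference fluorophore for equivalence.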

The nature of assay [15]: qHTS assay to test for compound auto fluorescence at 590 nm (red) in HepG2 cell free culture (AID 720684). A digest of the protocol:
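No cells present: MEM + 10% FBS only. Compound pinned in, red label read (540/590 nm). Activity = fluorescence equivalent to Rose Bengal sodium.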

Assay [16] in a line: qHTS assay to test for compound auto fluorescence at 460 nm (blue) in HepG2 cell free culture (AID 720685). A digest of the protocol:
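Cell-free plates of MEM plus 10% FBS received 23 nL compound or DMSO vehicle; blue-channel (405/460 nm) intensity scored against triamterene as reference fluorophore.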

Assay [17] can be described thus: qHTS assay to test for compound auto fluorescence at 535 nm (green) in HepG2 cell free culture (AID 720686).
Assay [18] is described as follows: qHTS assay to test for compound auto fluorescence at 460 nm (blue) in HepG2 cells (AID 720687). Summed up: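 Blue-channel autofluorescence (Ex/Em 405/460 nm, triamterene-equivalent) was measured after 1 hr compound exposure at 37 C, 5% CO2. Cells were HepG2, plated overnight at 37 C in MEM plus 10% FBS.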
Assay [19] deals with Glucocorticoid receptor (Homo sapiens) (UniProt P04150). Nature of the assay: qHTS assay to identify small molecule agonists of the glucocorticoid receptor (GR) signaling pathway (AID 720691; active = well fitted activation curve with a large enough effect in the signal ratio in the repeat runs, not every such curve was filed as active; the % refers to the signal ratio). A digest of the protocol: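 Compounds in DMSO, alongside positive controls, were added to GR-bla HeLa reporter cells and incubated 18 h at 37 C; GRE-driven beta-lactamase was detected by fluorescence after 2 h with FRET substrate at room temperature.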

Assay [20] has the same target. Nature of the assay: qHTS assay to identify small molecule antagonists of the glucocorticoid receptor (GR) signaling pathway (AID 720692; active = well fitted inhibition curve with a large enough effect in the signal ratio in the repeat runs, not every such curve was filed as active; the % refers to the signal ratio). Summed up:
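In a 1536-well cell format, compounds were added 4 h after seeding GR-bla HeLa cells, together with dexamethasone at 5 nM final; reporter activity was measured by FRET-substrate fluorescence following 18 h at 37 C.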

Sequence of Glucocorticoid receptor (Homo sapiens) (P04150 whole entry, looked up): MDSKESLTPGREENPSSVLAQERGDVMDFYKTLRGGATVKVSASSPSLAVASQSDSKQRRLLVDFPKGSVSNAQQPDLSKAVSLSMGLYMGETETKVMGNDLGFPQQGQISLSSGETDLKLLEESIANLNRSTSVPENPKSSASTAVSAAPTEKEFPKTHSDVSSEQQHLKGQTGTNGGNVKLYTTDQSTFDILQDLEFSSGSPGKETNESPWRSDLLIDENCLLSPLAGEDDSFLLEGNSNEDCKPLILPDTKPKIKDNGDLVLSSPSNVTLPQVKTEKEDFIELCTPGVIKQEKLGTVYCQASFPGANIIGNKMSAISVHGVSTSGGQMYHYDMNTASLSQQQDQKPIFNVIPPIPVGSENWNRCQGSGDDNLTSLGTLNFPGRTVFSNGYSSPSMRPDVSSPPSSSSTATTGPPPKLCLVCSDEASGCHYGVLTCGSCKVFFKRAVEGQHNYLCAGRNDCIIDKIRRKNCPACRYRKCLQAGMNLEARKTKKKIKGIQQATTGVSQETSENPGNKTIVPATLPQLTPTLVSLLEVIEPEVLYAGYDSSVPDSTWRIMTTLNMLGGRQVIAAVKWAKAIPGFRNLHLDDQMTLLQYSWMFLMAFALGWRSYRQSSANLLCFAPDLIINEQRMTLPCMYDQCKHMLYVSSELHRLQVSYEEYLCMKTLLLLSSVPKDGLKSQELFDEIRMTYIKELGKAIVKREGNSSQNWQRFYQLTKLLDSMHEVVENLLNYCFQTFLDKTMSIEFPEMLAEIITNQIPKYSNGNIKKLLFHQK

For `[N-]=[N+]=CC(=O)OC[C@H](N)C(=O)O`, the Potency result in assay [1], in assay [2], in assay [3], in assay [4], in [5] and in assay [6] was “inactive” throughout. Further, the call in assay [7], in assay [8], in [9], in assay [10], in assay [11] and in assay [12] was inactive. Further, the molecule was called inactive in assay [13], in [14], in assay [15], in [16], in [17] and in assay [18].

Regarding `C=CC(=O)OCCCCCC(C)C`, the Potency result in [1], in assay [2], in assay [3], in [4], in assay [5] and in [6] was “inactive” in each case. The call in [7], in [8], in assay [9], in assay [10], in [11] and in assay [12] was inactive. Also, the result in assay [13], in assay [14], in [15], in assay [16], in assay [17] and in assay [18] was inactive.

`Cl/C=C/Cl`: the Potency entry in assay [1], in assay [2], in assay [3], in assay [4], in [5] and in [6] was “inactive” in each case. Also, the Potency entry in [20] was “inactive”. The call in assay [7], in assay [8], in assay [9], in [10], in [11] and in [12] was inactive. Further, the molecule was called inactive in assay [13], in [14], in [15], in [16], in assay [17] and in assay [18]. Further, the call in assay [19] was inactive.

`Nc1ccc([As](=O)(O)O)cc1`: the Potency entry in assay [1], in assay [2], in assay [3], in assay [4], in assay [5] and in [6] was “inactive” throughout. Moreover, the molecule was called inactive in [7], in assay [8], in [9], in assay [10], in [11] and in assay [12]. For the same molecule, the outcome in assay [13], in assay [14], in assay [15], in [16], in [17] and in [18] was inactive.

`COC(C)(C)CCCC(C)C/C=C/C(C)=C/C(=O)OC(C)C` (stereo not given): the Potency entry in assay [1], in [2], in assay [3], in [4] and in assay [5] was “inactive” each time. The Potency result in [6] is “inactive and 21.3 µM (active)”. Moreover, the molecule was called inactive in [7], in assay [8], in [9], in assay [10], in assay [11] and in assay [12]. The molecule was classed as inactive in [13], in assay [14], in assay [15], in [16], in assay [17] and in [18].

Take `CCSC(=O)N1CCCCCC1`: the Potency entry in assay [1], in assay [2], in assay [3], in assay [4], in assay [5] and in [6] was “inactive” throughout. For the same molecule, the molecule was called inactive in assay [7], in assay [8], in assay [9], in assay [10], in assay [11] and in assay [12]. In addition, the call in [13], in assay [14], in assay [15], in [16], in assay [17] and in [18] was inactive.

`Cc1ccc(O)c(C)c1`: the Potency entry in assay [1], in [2], in assay [3], in assay [4], in [5] and in [6] was “inactive” throughout. Also, the Potency result in assay [20] was “inactive”. Besides, the outcome in assay [7], in assay [8], in [9], in [10], in assay [11] and in assay [12] was inactive. Further, the result in [13], in assay [14], in assay [15], in assay [16], in assay [17] and in [18] was inactive. In addition, the call in assay [19] was inactive.

With `CNCC(O)c1ccc(O)cc1` (stereo not given), the Potency entry in assay [1], in assay [2], in [3], in [4], in assay [5] and in assay [6] was “inactive” in each case. For the same molecule, the Potency result in assay [20] is “inactive”. The outcome in assay [7], in [8], in [9], in assay [10], in assay [11] and in assay [12] was inactive. The call in [13], in assay [14], in assay [15], in assay [16], in assay [17] and in [18] was inactive. For the same molecule, in assay [19], the molecule was classed as inactive.
